This is part of a sample that, as a whole, favours compounds with a hit. Of some 83,000 tested, about 20% had one in any assay.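 Testing used 96-well plates and a 48-hour single-concentration exposure. Example: -40 means 40% of the starting cells died.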 Unmarked numbers belong to inactive results. The source made the active and inactive calls.
These molecules were tested on LOX IMVI melanoma (assay: NCI-60 one-dose screen, 48 h (100 = growth as untreated, 0 = no growth, -100 = all killed)). Conditions: 10 µM unless noted.
Experimental: Growth inhibition of the LOX IMVI human tumor cell line is measured as a screen for anti-cancer activity. Cells are grown in 96 well plates and exposed to the test compound for 48 hours. Compounds are tested at a single concentration, which is 10^-5 M for most compounds. The reported endpoint is percent growth (GI% or GIPRCNT), where numbers from 0 - 100% represent growth inhibition, and numbers from -100% - 0 represent cell death. For example, a value of 40 represents 60% growth inhibition. A value of 0 means no net growth occurred over the course of the experiment. A value of -40 indicates 40% of cells at the beginning of the experiment died by the end of the experiment. A value of -100 means all cells are dead at the end of the experiment.
NCI-60 Human Tumor Cell Lines Screen was performed using the standard one-dose NCI protocol, which is described in more detail at https://dtp.cancer.gov/discovery_development/nci-60/default.htm.
Compounds with GIPRCNT values below 10 were considered active. Activity score was based on GIPRCNT using the following formula: […]
Score is 0 for GIPRCNT values of 100 or above, 50 for GIPRCNT values of 0, and 100 for GIPRCNT values of -100.
In the case of O=NN(C(=O)NC1CCC(C(=O)O)CC1)C1CCC(C(=O)O)CC1 (stereo not given), the growth is reported as 99.3%. In the case of CN1CCN(c2nc(Nc3ccc(O)cc3)nc3ccccc23)CC1, the growth is reported as 20.1%. With COc1ccc(Nc2cc(C)nc(NCc3ccccc3)n2)cc1 the growth was -57.5% (active). In the case of O=Cc1cc2ccccc2nc1Nc1nccs1, the growth is reported as 31.7%. In the case of CCOC(=O)C1=C(C)N=c2s/c(=C\c3ccccc3O)c(=O)n2C1c1ccc(OC)c2ccccc12 (stereo not given), the growth is reported as -85.6% (active). O=C(Nc1ccc(N2CCNCC2)cc1)c1[nH]ncc1Nc1cc(Oc2ccccc2)ncn1 was tested, and the growth was -81% (active). Nc1ccc(C2c3ccccc3Oc3ccccc32)cc1 was tested, and the growth was 90.8%. With O=c1oc2ccc(I)cc2c(=O)n1-c1ccc(F)cc1F the growth was 11.4%. In the case of COc1cc2nc(-c3cccc4cccnc34)nc(NC3CCN(Cc4ccccc4)CC3)c2cc1OC, the growth is reported as -82.3% (active). In the case of O=S(=O)(Nc1ncccn1)c1ccc(NC2Nc3nc4ccccc4nc3S2)cc1 (stereo not given), the growth is reported as 94.2%. COc1ccc2occ(C3=C(c4c[nH]c5ccccc45)C(=O)NC3=O)c2c1 gave a growth of 44.9%. O=c1oc2ccc(-c3ccc(F)cc3F)cc2c(=O)n1-c1ccc(Cl)c(C(F)(F)F)c1 was tested, and the growth was 32.1%. C#CCn1cc(C=C2C(=O)N(C)C(=O)N(C)C2=O)c2cc(Cl)ccc21 showed a growth of 96.8%. Cc1nc(Nc2cn[nH]c2C(=O)Nc2ccc(CN3CCN(C)CC3)cc2)c2ccsc2n1 was tested, and the growth was 72.8%. Nc1nc(-c2cnccn2)nn1-c1nc2ccccc2s1 was tested, and the growth was 105%. Molecule CC(=O)n1cc(-c2c[nH]c3ccccc23)c(-c2ccc(Cl)cc2)n1 has a growth of 86.8%. O=C1Nc2ccccc2/C1=C/c1cccs1 was tested, and the growth was 93%. CCOC(=O)C1=CN(C)C=C(C(=O)OCC)C1c1cc(Br)c(OCC)c(OC)c1 showed a growth of 18.3%. In the case of CC(C)CCNCC(O)Cn1c2ccccc2c2ccccc21 (stereo not given), the growth is reported as 1.91% (active). In the case of CC(=S)NC(=O)C(=O)/C=C1/NC(=O)C(=O)S1, the growth is reported as 99.7%. For O=C1c2ccccc2C(=O)c2c1ccc1[nH]c(CCl)nc21, the growth was -36.9% (active). With COC(=O)c1c2c(c(C)[n+]([O-])c1C)C(=O)C=C(NCc1ccccc1)C2=O the growth was -28.2% (active). Work on COc1ccc(Cn2c(Br)c3c(c2Br)-c2nc(N)sc2CC3)cc1 yielded a growth of 35.7%. O=C1OC(c2ccccc2)(c2ccccc2)c2ccsc21 was tested, and the growth was 103%. In the case of Cc1[nH]c2ccccc2c(=O)c1CC=C(Cl)Cl, the growth is reported as 3.09% (active). With CCOC(=O)c1c2c(n3cccc(Cl)c13)C(=O)c1ncccc1C2=O the growth was 27.3%. With COc1cccc(/C=C/C(=O)c2c(C)nc3ccccc3c2/C=C/c2ccccc2)c1OC the growth was -59.4% (active). NC(CCc1nc2ccccc2c(=O)[nH]1)C(=O)O (stereo not given) was tested, and the growth was 102%. CCCN1C(=O)N(CCC)C2C1NN=c1s/c(=C3\C(=O)N(C(C)C)c4ccccc43)c(=O)n12 (stereo not given) gave a growth of 41.1%. In the case of COc1c(B(O)O)cccc1-c1nc2ccc3[nH]ncc3c2c2c1C1CCC2C1 (stereo not given), the growth is reported as 52%. Molecule COc1cc(C2C3=C(COC3=O)N(CCO)c3cc4c(cc32)CCC4)cc(OC)c1O (stereo not given) has a growth of 28.2%. With O=C(COc1cc(O)c2c(=O)cc(-c3ccccc3)oc2c1)Nc1ccccc1 the growth was 89.6%. With COc1ccc(-c2nocc2-c2cccs2)cc1 the growth was 108%. In the case of CCCCC1CCc2cccc3c(SCC(=O)N(C)c4ccc(Cl)cc4)cc[n+]1c23 (stereo not given), the growth is reported as 99.7%. COc1cccc2c1C=C1CCCCC3=Cc4c(OC)cccc4OC13O2 was tested, and the growth was 32.8%. COC(=O)[C@H](NC(=O)C1(C)CCC[C@]2(C)[C@H]3C[C@H]4C(C(C)C)=C[C@]3(CC[C@@H]12)[C@@H]1C(=O)CCC(=O)[C@@H]14)C(C)C (stereo not given in full) gave a growth of 90.5%. With O=c1oc2ccc(Cl)cc2c(=O)n1-c1cc(C(F)(F)F)cc(C(F)(F)F)c1 the growth was -15.5% (active). With NS(=O)(=O)c1ccc(CCN=C=S)cc1 the growth was -27.9% (active). For O=C1/C(=C/c2ccc(O)cc2)COc2ccc(O)c(O)c21, the growth was -48.1% (active). With COc1cc(C(C)n2cc(-c3ccccc3)nn2)ccc1OC1CCCC1 (stereo not given) the growth was 60.6%.
